For 4 compounds, AC50 and outcome results are on record in PubChem BioAssay (EPA / NIEHS).

Inconclusive results are not listed. The source made the active and inactive calls. The calls were made as follows, unless noted: active = hit-call score of the fitted dose curve at least 0.9, where 1 is the maximum; inconclusive = response in the unintended direction; inactive = score below 0.9.

Assay [1] can be described thus: BSK_4H_Eotaxin3: BioMAP Diversity Plus: 4H Assay for Eotaxin 3 Biomarker Activity (AID 2283000; active = hit-call score of the fitted dose curve at least 0.9, where 1 is the maximum; inactive = score below 0.9;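 as to outcome: CCL26 protein level quantified by ELISA in parallel with SRB cytotoxicity check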). To be noted: primary human endothelial cells (HUVEC); actives raise or lower the signal. A digest of the protocol:
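Chemicals were added to human umbilical vein endothelium cultures, and Eotaxin-3 was quantified by ELISA at 24 h. Values were derived by bidirectional fitting with DMSO serving as negative control and activity baseline.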

Assay [2] concerns the target human Peroxisome Proliferator-activated Receptor alpha (PPARa), PPARA (gene 5465) (UniProt Q07869). The experiment in a line: ATG_PPARa_TRANS: Attagene TRANS-FACTORIAL HepG2 Assay for human Peroxisome Proliferator-activated Receptor alpha (PPARa) (AID 2283001). A digest of the protocol: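 Measures transcriptional activity of an exogenous chimeric PPARa-Gal4 protein in transiently transfected HepG2 cells after 24 h dosing. Reporter mRNA quantified via RT-PCR and capillary electrophoresis; DMSO served as negative control.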

Assay [3] concerns the target human Peroxisome Proliferator-activated Receptor delta (PPARd), PPARD (gene 5467) (UniProt Q03181). The assay can be described thus: ATG_PPARd_TRANS: Attagene TRANS-FACTORIAL HepG2 Assay for human Peroxisome Proliferator-activated Receptor delta (PPARd) (AID 2283002). A digest of the protocol: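 Fluorescence from capillary electrophoresis of labelled RT-PCR reporter fragments gives the signal; DMSO sets baseline. Cells: HepG2 transiently carrying GAL4-UAS reporter units plus chimeric nuclear receptor-Gal4 proteins, exposed to chemicals for 24 h.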

Read-out in assay [4]: Intercellular Adhesion Molecule 1 (ICAM1), ICAM1 (gene 3383)
The assay can be described thus: BSK_3C_ICAM1: BioMAP Diversity Plus: 3C Assay for Intercellular Adhesion Molecule 1 (ICAM1) Biomarker Activity (AID 2283003; active = hit-call score of the fitted dose curve at least 0.9, where 1 is the maximum; inactive = score below 0.9). Particulars: primary human endothelial cells (HUVEC); actives raise or lower the signal. In outline:
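Primary human umbilical vein endothelial cells in the BioMAP 3C system were exposed to chemicals for 24 h, then ICAM-1 was quantified by ELISA. Activity was fitted bidirectionally against the DMSO negative control baseline.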

A short description of assay [5]: BSK_3C_Proliferation: Cell Proliferation Assessment in the BioMAP Diversity Plus: 3C Assay (AID 2283006; active = hit-call score of the fitted dose curve at least 0.9, where 1 is the maximum; inactive = score below 0.9;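 as to AC50: potency may reflect either rise or fall in cell number versus DMSO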). To be noted: primary human endothelial cells (HUVEC). In outline:
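Human umbilical vein endothelial cells were grown sub-confluent and exposed to chemical for 48 h, then fixed with 10% TCA and stained with 0.1% sulforhodamine B; absorbance at 560 nm gave relative cell number, fitted bidirectionally against DMSO baseline.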

Assay [6] addresses Nuclear receptor subfamily 1 group I member 2 (Homo sapiens) (UniProt O75469). The experiment in a line: ATG_PXR_TRANS: Attagene TRANS-FACTORIAL HepG2 Assay for human Pregnane X Receptor (PXR) (AID 2283008). In outline: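 HepG2 cells transiently transfected with GAL4-UAS reporter units and PXR-Gal4 chimera, exposed 24 h. Reporter mRNA quantified by RT-PCR, fluorescent labelling, HpaI digestion and capillary electrophoresis; gain of signal vs DMSO.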

In assay [7] the target is human Retinoic Acid Receptor gamma (RARg), RARG (gene 5916) (UniProt P13631). The experiment in a line: ATG_RARg_TRANS: Attagene TRANS-FACTORIAL HepG2 Assay for human Retinoic Acid Receptor gamma (RARg) (AID 2283009). A digest of the protocol: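 HepG2 cells transiently transfected with multiplexed reporter units expressing chimeric RARg-GAL4 and GAL4-UAS-driven reporters; 24 h compound exposure. Reporter mRNA quantified by RT-PCR with fluorescent labelling and capillary electrophoresis; gain-of-signal fitted relative to DMSO baseline.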
Chain of human Retinoic Acid Receptor gamma (RARg), RARG (gene 5916) (P13631 whole entry, looked up, the tested form may be a part): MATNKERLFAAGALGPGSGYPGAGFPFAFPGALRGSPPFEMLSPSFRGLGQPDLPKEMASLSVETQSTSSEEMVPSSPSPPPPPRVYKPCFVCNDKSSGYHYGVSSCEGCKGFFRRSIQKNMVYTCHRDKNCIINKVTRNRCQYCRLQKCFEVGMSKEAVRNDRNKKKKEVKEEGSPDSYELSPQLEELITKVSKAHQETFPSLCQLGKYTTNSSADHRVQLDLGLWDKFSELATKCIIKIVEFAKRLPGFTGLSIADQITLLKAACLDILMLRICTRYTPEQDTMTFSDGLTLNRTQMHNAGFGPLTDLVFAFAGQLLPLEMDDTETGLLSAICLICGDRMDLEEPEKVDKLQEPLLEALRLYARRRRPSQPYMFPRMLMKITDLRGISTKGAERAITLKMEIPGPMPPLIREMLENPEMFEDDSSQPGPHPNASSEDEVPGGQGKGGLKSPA

For assay [8], the target named is human RAR-related Orphan Receptor beta (RORb), RORB (gene 6096) (UniProt Q92753). The assay can be described thus: ATG_RORb_TRANS: Attagene TRANS-FACTORIAL HepG2 Assay for human RAR-related Orphan Receptor beta (RORb) (AID 2283010). In outline:
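HepG2 cells were transiently transfected with multiplexed GAL4-UAS reporter units expressing chimeric nuclear receptor–GAL4 proteins, then dosed for 24 h. Reporter mRNA was quantified by RT-PCR with fluorescent labelling and capillary electrophoresis; gain of signal was fitted relative to DMSO.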

The target of assay [9] is human RAR-related Orphan Receptor gamma (RORg), RORC (gene 6097) (UniProt P51449). The assay can be described thus: ATG_RORg_TRANS: Attagene TRANS-FACTORIAL HepG2 Assay for human RAR-related Orphan Receptor gamma (RORg) (AID 2283011). A digest of the protocol: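 First, HepG2 liver cells were transfected with GAL4-UAS-driven reporter constructs and the RORg-Gal4 fusion. Next, they were treated with chemical for 24 h. Finally, reporter mRNA was quantified by RT-PCR and capillary electrophoresis, with upward activity fitted against DMSO.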
Chain of human RAR-related Orphan Receptor gamma (RORg), RORC (gene 6097) (P51449 whole entry, looked up, the tested form may be a part): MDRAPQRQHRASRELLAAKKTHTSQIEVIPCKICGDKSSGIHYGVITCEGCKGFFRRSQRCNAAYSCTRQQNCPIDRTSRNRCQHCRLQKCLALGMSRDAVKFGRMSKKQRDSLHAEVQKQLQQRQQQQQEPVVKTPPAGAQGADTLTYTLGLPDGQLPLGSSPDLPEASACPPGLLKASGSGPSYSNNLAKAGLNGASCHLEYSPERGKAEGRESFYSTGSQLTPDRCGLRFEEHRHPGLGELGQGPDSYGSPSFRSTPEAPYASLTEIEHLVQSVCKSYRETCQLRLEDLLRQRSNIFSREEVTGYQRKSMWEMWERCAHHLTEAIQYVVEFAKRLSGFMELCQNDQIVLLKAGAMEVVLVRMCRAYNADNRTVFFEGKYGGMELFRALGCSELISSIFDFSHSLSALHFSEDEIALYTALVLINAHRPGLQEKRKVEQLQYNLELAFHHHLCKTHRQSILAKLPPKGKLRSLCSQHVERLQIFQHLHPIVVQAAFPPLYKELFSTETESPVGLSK

For assay [10], the target named is Retinoic acid receptor RXR-alpha (Homo sapiens) (UniProt P19793). The assay can be described thus: ATG_RXRa_TRANS: Attagene TRANS-FACTORIAL HepG2 Assay for human Retinoid X Receptor alpha (RXRa) (AID 2283012). A digest of the protocol:
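HepG2 cells transiently transfected with multiplexed GAL4-UAS reporter units and chimeric NR-GAL4 fusions, dosed 24 h. Reporter mRNA measured by RT-PCR, FAM labelling, HpaI digestion and capillary electrophoresis; gain-of-signal fitted relative to DMSO baseline.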

For assay [11], the target named is human Retinoid X Receptor beta (RXRb), RXRB (gene 6257) (UniProt P28702). The experiment in a line: ATG_RXRb_TRANS: Attagene TRANS-FACTORIAL HepG2 Assay for human Retinoid X Receptor beta (RXRb) (AID 2283013). A digest of the protocol:
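HepG2 cells transiently transfected with multiplexed reporter units driven by GAL4-UAS and exogenous chimeric NR-Gal4 proteins; treated 24 h. Reporter mRNA measured by RT-PCR, 6-FAM labelling and capillary electrophoresis; gain-of-signal fitted versus DMSO baseline.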

Read-out in assay [12]: E-selectin (Homo sapiens) (UniProt P16581)
The experiment in a line: BSK_3C_Eselectin: BioMAP Diversity Plus: 3C Assay for Eselectin Biomarker Activity (AID 2283015; active = hit-call score of the fitted dose curve at least 0.9, where 1 is the maximum; inactive = score below 0.9;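 as to outcome: cell surface E-selectin protein quantified by ELISA 24 h after dosing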). To be noted: primary human endothelial cells (HUVEC); actives raise or lower the signal. A digest of the protocol: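 ELISA read-out of E-selectin on endothelial monolayers after 24 h chemical treatment. Human umbilical vein primary cells served as the system, with DMSO defining baseline activity for bidirectional fitting.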

Read-out in assay [13]: Interleukin-1 alpha (IL1a), IL1A (gene 3552)
The experiment in a line: BSK_BE3C_IL1a: BioMAP Diversity Plus: BE3C Assay for Interleukin-1 alpha (IL1a) Biomarker Activity (AID 2283016; active = hit-call score of the fitted dose curve at least 0.9, where 1 is the maximum; inactive = score below 0.9). To be noted: primary human bronchial epithelial cells; actives raise or lower the signal. A digest of the protocol:
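Human primary bronchial epithelial cells (BE3C system) were dosed with compound and IL-1a measured by ELISA 24 h later. Activity was fitted bidirectionally against DMSO baseline; cytotoxicity was tracked in parallel cultures by SRB total-protein staining.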

Read-out in assay [14]: Monocyte Chemoattractant Protein-1 (MCP1), CCL2 (gene 6347)
The experiment in a line: BSK_3C_MCP1: BioMAP Diversity Plus: 3C Assay for Monocyte Chemoattractant Protein-1 (MCP1) Biomarker Activity (AID 2283017; active = hit-call score of the fitted dose curve at least 0.9, where 1 is the maximum; inactive = score below 0.9). Particulars: primary human endothelial cells (HUVEC); actives raise or lower the signal. In outline:
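ELISA read-out of MCP-1 from human umbilical vein endothelial cell cultures harvested 24 h post-dosing. Gain or loss of signal was fitted relative to DMSO.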

Read-out in assay [15]: Monocyte Chemoattractant Protein-1 (MCP1), CCL2 (gene 6347)
The assay can be described thus: BSK_4H_MCP1: BioMAP Diversity Plus: 4H Assay for Monocyte Chemoattractant Protein-1 (MCP1) Biomarker Activity (AID 2283018; active = hit-call score of the fitted dose curve at least 0.9, where 1 is the maximum; inactive = score below 0.9). Particulars: primary human endothelial cells (HUVEC); actives raise or lower the signal. A digest of the protocol: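 Human umbilical vein endothelial cells (4H system) dosed with chemical; MCP-1 measured by ELISA 24 h after dosing. Bidirectional curve fitting against DMSO negative control as baseline; parallel SRB total-protein staining tracks overt cytotoxicity.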

Read-out in assay [16]: Human Leukocyte Antigen - DR isotype (HLADR), HLA-DRA (gene 3122)
The experiment in a line: BSK_3C_HLADR: BioMAP Diversity Plus: 3C Assay for Human Leukocyte Antigen - DR isotype (HLADR) Biomarker Activity (AID 2283019; active = hit-call score of the fitted dose curve at least 0.9, where 1 is the maximum; inactive = score below 0.9;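 as to outcome: ELISA of cell-surface HLA-DR on HUVEC 24 h after dosing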). Particulars: primary human endothelial cells (HUVEC); actives raise or lower the signal. In outline:
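ELISA readout of surface HLA-DR on human umbilical vein endothelium, taken 24 h after chemical treatment. Gain- and loss-of-signal were both fitted relative to DMSO.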

Assay [17] has as its target Peroxisome proliferator-activated receptor gamma (Homo sapiens) (UniProt P37231). The assay can be described thus: ATG_PPARg_TRANS: Attagene TRANS-FACTORIAL HepG2 Assay for human Peroxisome Proliferator-activated Receptor-gamma (PPARg) (AID 2283007). In outline: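 Chimeric NR-Gal4 transactivation is measured in transiently transfected HepG2 cells by reporter mRNA induction at 24 h. Detection uses RT-PCR with fluorescent labelling and capillary electrophoresis; DMSO defines baseline.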

Assay [18] deals with human Thyroid Receptor alpha (THRa1), THRA (gene 7067) (UniProt P10827). The assay can be described thus: ATG_THRa1_TRANS: Attagene TRANS-FACTORIAL HepG2 Assay for human Thyroid Receptor alpha (THRa1) (AID 2283014). In outline:
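Reporter transcript induction, read by capillary electrophoresis of 6-FAM-labelled RT-PCR products, reflects activity of a transfected THRa1-Gal4 fusion in HepG2 liver cells. Cells were dosed for 24 h; activity was fitted in the positive direction against DMSO.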

Assay [19] has as its target human Retinoic Acid Receptor beta (RARb), RARB (gene 5915) (UniProt P10826). The assay can be described thus: ATG_RARb_TRANS: Attagene TRANS-FACTORIAL HepG2 Assay for human Retinoic Acid Receptor beta (AID 2283004). In outline:
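Transient transfection of HepG2 with multiple reporter units → chemical dosing, 24 h → total RNA isolation → RT with oligo(dT) → reporter-specific PCR, 6-FAM primer extension, HpaI digest → capillary electrophoresis. Positive direction vs DMSO control.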

Assay [20] deals with Retinoic acid receptor alpha (Homo sapiens) (UniProt P10276). The experiment in a line: ATG_RARa_TRANS: Attagene TRANS-FACTORIAL HepG2 Assay for human Retinoic Acid Receptor alpha (RARa) (AID 2283005). A digest of the protocol: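 HepG2 transiently transfected with multiplex GAL4-UAS reporter units including a human RARa–GAL4 chimera; 24 h compound exposure. Reporter mRNA quantified by RT-PCR, 6-FAM labeling and capillary electrophoresis; gain of signal versus DMSO.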

Chain of human Peroxisome Proliferator-activated Receptor delta (PPARd), PPARD (gene 5467) (Q03181 whole entry, looked up, the tested form may be a part): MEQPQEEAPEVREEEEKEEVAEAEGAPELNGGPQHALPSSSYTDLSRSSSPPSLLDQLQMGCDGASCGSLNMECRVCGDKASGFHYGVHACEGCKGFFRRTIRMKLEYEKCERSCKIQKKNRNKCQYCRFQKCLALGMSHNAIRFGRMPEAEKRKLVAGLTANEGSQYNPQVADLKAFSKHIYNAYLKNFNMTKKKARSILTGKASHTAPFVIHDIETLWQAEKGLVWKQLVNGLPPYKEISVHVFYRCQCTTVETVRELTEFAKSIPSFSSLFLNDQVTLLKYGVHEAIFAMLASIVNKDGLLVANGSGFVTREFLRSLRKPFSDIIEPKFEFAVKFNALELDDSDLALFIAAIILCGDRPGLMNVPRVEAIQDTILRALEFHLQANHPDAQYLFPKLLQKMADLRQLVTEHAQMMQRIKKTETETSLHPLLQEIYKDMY
Chain of Retinoic acid receptor RXR-alpha (Homo sapiens) (P19793 whole entry, looked up, the tested form may be a part): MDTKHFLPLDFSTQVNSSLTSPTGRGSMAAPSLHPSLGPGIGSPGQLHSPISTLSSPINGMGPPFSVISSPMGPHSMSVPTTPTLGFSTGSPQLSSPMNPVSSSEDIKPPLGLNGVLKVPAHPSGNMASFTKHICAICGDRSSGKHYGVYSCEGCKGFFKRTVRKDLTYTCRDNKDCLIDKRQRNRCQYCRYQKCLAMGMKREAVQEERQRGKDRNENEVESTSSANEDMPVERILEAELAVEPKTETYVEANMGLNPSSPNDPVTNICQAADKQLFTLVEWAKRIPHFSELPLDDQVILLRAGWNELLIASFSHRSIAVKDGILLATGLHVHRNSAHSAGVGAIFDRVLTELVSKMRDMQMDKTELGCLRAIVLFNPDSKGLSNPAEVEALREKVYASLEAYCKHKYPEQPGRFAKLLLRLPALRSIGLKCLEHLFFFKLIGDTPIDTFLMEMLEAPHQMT
Chain of human RAR-related Orphan Receptor beta (RORb), RORB (gene 6096) (Q92753 whole entry, looked up, the tested form may be a part): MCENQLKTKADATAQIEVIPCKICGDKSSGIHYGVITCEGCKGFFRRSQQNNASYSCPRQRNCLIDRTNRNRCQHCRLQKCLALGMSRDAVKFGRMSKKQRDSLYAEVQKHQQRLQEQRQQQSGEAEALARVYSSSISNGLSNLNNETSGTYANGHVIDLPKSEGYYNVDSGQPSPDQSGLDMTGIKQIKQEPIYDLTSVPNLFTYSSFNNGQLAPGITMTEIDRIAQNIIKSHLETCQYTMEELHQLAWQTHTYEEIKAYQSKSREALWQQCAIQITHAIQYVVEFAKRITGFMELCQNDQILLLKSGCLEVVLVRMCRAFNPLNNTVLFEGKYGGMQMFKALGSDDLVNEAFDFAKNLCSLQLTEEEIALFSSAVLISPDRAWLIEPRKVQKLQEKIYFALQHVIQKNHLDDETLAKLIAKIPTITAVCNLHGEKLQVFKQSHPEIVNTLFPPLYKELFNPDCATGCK
Chain of Nuclear receptor subfamily 1 group I member 2 (Homo sapiens) (O75469 whole entry, looked up, the tested form may be a part): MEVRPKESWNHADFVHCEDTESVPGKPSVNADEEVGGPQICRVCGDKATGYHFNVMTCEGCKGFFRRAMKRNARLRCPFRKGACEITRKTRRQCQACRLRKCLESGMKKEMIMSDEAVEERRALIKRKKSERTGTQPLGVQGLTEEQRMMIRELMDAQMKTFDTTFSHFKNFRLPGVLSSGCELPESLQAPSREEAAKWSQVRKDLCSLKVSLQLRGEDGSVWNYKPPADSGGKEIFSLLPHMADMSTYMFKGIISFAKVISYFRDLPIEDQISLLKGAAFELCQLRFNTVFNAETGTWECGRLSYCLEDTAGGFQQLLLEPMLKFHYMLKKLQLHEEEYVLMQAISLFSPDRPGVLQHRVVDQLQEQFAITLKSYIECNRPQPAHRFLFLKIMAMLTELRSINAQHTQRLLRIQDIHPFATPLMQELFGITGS
Chain of human Peroxisome Proliferator-activated Receptor alpha (PPARa), PPARA (gene 5465) (Q07869 whole entry, looked up, the tested form may be a part): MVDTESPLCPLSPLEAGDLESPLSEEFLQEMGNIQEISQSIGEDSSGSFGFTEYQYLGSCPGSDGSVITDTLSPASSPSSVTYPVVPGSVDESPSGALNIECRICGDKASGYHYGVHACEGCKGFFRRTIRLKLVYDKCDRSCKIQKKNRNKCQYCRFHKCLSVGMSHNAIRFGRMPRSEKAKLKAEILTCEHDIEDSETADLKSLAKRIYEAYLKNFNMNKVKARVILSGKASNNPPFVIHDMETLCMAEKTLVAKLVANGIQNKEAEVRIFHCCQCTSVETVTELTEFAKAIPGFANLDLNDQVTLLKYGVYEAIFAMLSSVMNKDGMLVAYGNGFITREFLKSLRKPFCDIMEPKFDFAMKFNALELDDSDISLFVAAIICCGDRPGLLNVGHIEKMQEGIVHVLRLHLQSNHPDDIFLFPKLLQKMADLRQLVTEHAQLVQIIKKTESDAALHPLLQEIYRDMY
Chain of human Retinoid X Receptor beta (RXRb), RXRB (gene 6257) (P28702 whole entry, looked up, the tested form may be a part): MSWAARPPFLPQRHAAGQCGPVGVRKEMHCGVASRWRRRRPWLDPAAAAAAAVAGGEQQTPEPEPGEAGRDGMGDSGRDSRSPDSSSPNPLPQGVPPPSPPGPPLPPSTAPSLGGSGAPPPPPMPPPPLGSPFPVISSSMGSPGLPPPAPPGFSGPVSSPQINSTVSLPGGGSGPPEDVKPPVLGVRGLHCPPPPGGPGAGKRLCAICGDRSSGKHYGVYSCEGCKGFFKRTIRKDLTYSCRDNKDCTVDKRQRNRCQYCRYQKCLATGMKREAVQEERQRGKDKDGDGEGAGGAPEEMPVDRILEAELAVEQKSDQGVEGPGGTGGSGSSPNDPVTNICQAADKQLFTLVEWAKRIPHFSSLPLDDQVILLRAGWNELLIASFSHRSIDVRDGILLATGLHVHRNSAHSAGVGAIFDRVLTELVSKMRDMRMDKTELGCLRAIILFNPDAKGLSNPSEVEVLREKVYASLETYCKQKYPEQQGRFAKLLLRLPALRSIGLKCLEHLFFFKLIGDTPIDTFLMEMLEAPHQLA
Chain of E-selectin (Homo sapiens) (P16581 whole entry, looked up): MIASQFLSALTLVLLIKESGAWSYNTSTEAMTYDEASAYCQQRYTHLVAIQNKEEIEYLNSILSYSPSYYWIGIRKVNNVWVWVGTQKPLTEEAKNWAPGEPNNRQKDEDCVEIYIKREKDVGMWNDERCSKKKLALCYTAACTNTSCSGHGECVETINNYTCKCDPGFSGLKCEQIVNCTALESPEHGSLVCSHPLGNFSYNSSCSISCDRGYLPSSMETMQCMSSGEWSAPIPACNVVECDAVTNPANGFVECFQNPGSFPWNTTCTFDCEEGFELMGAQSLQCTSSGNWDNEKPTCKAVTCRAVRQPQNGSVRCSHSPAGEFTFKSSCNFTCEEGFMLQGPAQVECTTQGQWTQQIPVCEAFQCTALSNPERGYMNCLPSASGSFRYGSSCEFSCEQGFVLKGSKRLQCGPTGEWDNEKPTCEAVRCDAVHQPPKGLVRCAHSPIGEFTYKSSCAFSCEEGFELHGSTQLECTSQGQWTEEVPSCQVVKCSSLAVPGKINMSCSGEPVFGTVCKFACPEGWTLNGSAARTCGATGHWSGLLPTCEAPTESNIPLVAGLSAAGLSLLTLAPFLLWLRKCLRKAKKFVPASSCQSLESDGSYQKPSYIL
Chain of human Thyroid Receptor alpha (THRa1), THRA (gene 7067) (P10827 whole entry, looked up, the tested form may be a part): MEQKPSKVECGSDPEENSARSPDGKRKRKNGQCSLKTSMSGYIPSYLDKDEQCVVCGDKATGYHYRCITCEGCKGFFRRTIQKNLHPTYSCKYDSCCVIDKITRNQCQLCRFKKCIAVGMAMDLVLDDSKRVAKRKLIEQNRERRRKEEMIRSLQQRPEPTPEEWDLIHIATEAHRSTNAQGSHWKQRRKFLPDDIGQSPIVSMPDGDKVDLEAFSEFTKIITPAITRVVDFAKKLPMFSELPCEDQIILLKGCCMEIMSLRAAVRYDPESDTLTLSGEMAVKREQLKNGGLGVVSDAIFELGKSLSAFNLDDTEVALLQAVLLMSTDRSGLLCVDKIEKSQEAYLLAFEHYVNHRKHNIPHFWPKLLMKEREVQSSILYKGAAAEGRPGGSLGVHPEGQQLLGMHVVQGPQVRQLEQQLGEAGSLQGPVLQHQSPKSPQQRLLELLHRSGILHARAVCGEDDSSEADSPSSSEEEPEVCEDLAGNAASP

Broadly, the AC50 is the midpoint of the concentration-response curve, whichever way the signal moves. In the case of `CC=C(C)C(C)=O`, the AC50 in [1] was 20 µM (active); in [6], 12 µM (active); in [10], 100 µM (active); in assay [11] it was 9.05 µM (active). Moreover, the result in assay [2], in assay [3], in [4], in assay [5], in assay [7] and in assay [8] was inactive. The compound was classed as inactive in [9], in assay [12], in assay [13], in [14], in assay [15] and in assay [16].
`C=CC(=O)OCC(C)OCC(C)OCC(C)OC(=O)C=C` (configuration not stated): the concentration at half-maximal activity (AC50) in assay [1] is 8.38 µM (active); in assay [4], 28.2 µM (active); in assay [5] it was 9.51 µM (active); in assay [17], 10.3 µM (active); in assay [6] it was 9.63 µM (active); in assay [12], 11 µM (active). The AC50 is 21.5 µM (active) in [13], 28.9 µM (active) in [14], 7.07 µM (active) in assay [15] and 8.55 µM (active) in assay [16]. In addition, the compound was classed as inactive in [2], in assay [3], in [7], in [8], in assay [9] and in [10]. In assay [18], the result was inactive.
Turning to `C=CC(=O)NCOCCCC`, the outcome in [1], in assay [2], in [3], in assay [5], in assay [6] and in [8] was inactive. In addition, the compound was called inactive in [9], in [11], in assay [12], in assay [13], in [14] and in assay [15]. In addition, the outcome in [16] was inactive. The AC50 in assay [17] is 34.2 µM (active).
On to `CC(c1cc(C(C)(C)C)cc(C(C)(C)C)c1O)c1cc(C(C)(C)C)cc(C(C)(C)C)c1O`, for which the AC50 in assay [1] was 1.65 µM (active); in [5], 5.09 µM (active); in [6], 0.0816 µM (active); in assay [11] it was 1.83 µM (active); in assay [12], 1.21 µM (active). For the same compound, the call in [2], in assay [3], in [19], in [20], in assay [10] and in assay [18] was inactive. For the same compound, the result in assay [13], in assay [14], in [15] and in [16] was inactive.
